Experimental findings from ChEMBL document CHEMBL3988442, “University of Dundee, Small-Polar-MMV Screening Library” (2021) are described below.

Screen size: about 48,000 compounds; about 13,000 (27%) showed an effect of 50% or more. This is one part of the list.

For this experiment, the system named is Wolbachia pipientis. Description: Anti-Wolbachia Cell-Based Screen. Also on record: scale not given: in the data most compounds retested in dose-response had high values. The following applies: 5 µM. The format is functional.
`CCOC1CCN(C(=O)NCc2ccc(CN3CCOCC3)cc2)CC1`: the “Percent Effect” value is given as -24.74%. Next, `C[C@@H]1CN(C(=O)CCc2cnn(C)c2)C[C@@]1(O)C1CCC1`: -2.131%; `CC(=O)N1CCN(Cc2c(C)ccc3ccccc23)CC(O)C1` (stereo not drawn): 0.367%; `COCC(=O)NC[C@H]1CC[C@H](c2ccnc3ncnn32)CC1`: 112%. Turning to `CC(C)c1nc(C2CCCN2C(=O)CN(C)Cc2ccccc2)no1` (stereo not drawn), the “Percent Effect” value is given as -1.303%.

Regarding `Cc1ccc(CNC(=O)CCN2CCN(c3ccccn3)CC2)n1C`, the “Percent Effect” value amounted to 5.614%. For the compound `O=C(NCC1CCCN1CCc1ccccc1)NCC1(O)CCC1` (stereo not drawn), the “Percent Effect” value is given as 3.682%. With `Cc1nc(C2CCCN(C(=O)c3ccco3)C2)no1` (stereo not drawn), the “Percent Effect” value is on record as 13.92%. With `O=C(c1ccc2c(c1)CCC2)N1CCn2ncnc2C1`, the “Percent Effect” value was 98.73%. Next, `COc1ccccc1Oc1ncccc1CNC(=O)[C@H](C)O`: -22.76%; `Cc1oc(C)c(C(=O)NCc2ccccn2)c1C`: -10.25%; `Cn1nc(CN2CCCCC2)c2c1CN(C(=O)Nc1cccc(F)c1)C2`: -11.17%.

`CN(C)C(CNC(=O)OCC(F)(F)F)c1ccsc1` (stereo not drawn): the “Percent Effect” value is 23.12%. In the case of `CC(=O)NC1CCCN(Cc2ccc(OCc3ccccn3)cc2)C1` (stereo not drawn), the “Percent Effect” value is recorded as -5.429%.

On to `Cc1ccc(C(=O)N2CCC3(CC2)CN(CCN(C)C)C(=O)O3)c(F)c1`, for which the “Percent Effect” value was found to be 62.77%. Then `CCc1n[nH]c(C2CN(C(=O)c3cnn(CC)c3)CCO2)n1` (stereo not drawn), with 143.5%; and `CC(C)n1nc(Cn2cccn2)c2c1CN(C1CCOCC1)C2.O=C(O)C(F)(F)F`, with -12.7%; and `CNC(=O)N1CCOC(C)(c2cnn(C)c2)C1` (stereo not drawn), with -1.831%. Take `CC(=O)N1Cc2ccccc2OC2(CCN(C(=O)C3CCOC3)CC2)C1` (stereo not drawn): the “Percent Effect” value was determined as 188.7%. Turning to `CCN1CCC(NC(=O)CN2CCc3c(ncn3C)C2)CC1`, the “Percent Effect” value is -0.1158%. With `O=C(CCc1ccc(Cl)cc1)N1CCC(O)(C(F)(F)F)C1` (stereo not drawn), the “Percent Effect” value came out at 8.106%. On to `COCC(C)NCc1ccc2[nH]c(C)c(C)c2c1` (stereo not drawn), for which the “Percent Effect” value came to 5.235%. For the compound `CC1CN(C)CCN1C(=O)NCCCn1ccnc1` (stereo not drawn), the “Percent Effect” value was 19.65%.

Take `CN(C)S(=O)(=O)N1C[C@@H]2CC[C@H](C1)N(Cc1ccc3[nH]ccc3c1)C2`: the “Percent Effect” value stood at 10.36%. Take `COC(=O)CCNC(=O)c1ccoc1CN1c2ccccc2CC1C` (stereo not drawn): the “Percent Effect” value is -5.639%.

With `CC(C(=O)NC1CCCCC1)N1CCc2[nH]nc(C(F)(F)F)c2C1` (stereo not drawn), the “Percent Effect” value came to -5.733%.

For `Fc1ccc(-c2nnc(CN3CCCC(Cn4cncn4)C3)o2)cc1` (stereo not drawn), the “Percent Effect” value was 112.2%. Next, `Cc1cccc(C2(O)CCN(C(=O)c3ccc(N(C)C)cc3)CC2)c1C`: -4.914%; `Cc1noc(-c2ccc(N(C)Cc3nccs3)nc2)n1`: -5.626%; `CN1CCC(NC(=O)c2cc(Cl)cc(Br)c2O)C1=O` (stereo not drawn): 99.64%. For the compound `O=C(C1CCCCN1Cc1nccn1CC(F)(F)F)N1CCCC1` (stereo not drawn), the “Percent Effect” value is -10.67%. Then `Cc1cnn(CC(C)NCC(=O)NCCc2cccs2)c1` (stereo not drawn), with -55.8%. `Cc1noc(C2CCC3(CCN(C(=O)c4cnccn4)CC3)O2)n1` (stereo not drawn): the “Percent Effect” value is recorded as 108.3%. For `O=C(NCc1nnc2n1CCCCC2)N(CC1CCOC1)C1CC1` (stereo not drawn), the “Percent Effect” value is 99.15%. Then `c1cc(-c2cnccn2)cc(-c2ccn(CCCN3CCCCC3)n2)c1`, with -2.928%. On to `O=C(CNc1nc(C(F)(F)F)cs1)N1CCc2sccc2C1`, for which the “Percent Effect” value is 8.259%. Consider `CC(C)c1noc(Cn2ncc3ccccc3c2=O)n1`, for which the “Percent Effect” value is reported as -9.946%. Regarding `COc1cc(Cl)cc(C(=O)N2CCC3(CC2)CNC(=O)C3)c1`, the “Percent Effect” value is reported as -6.802%. Next, `CCCn1ncc(C(=O)N2CCN(C3CCSCC3)CC2)c1C`: 7.373%. For `COc1ccc(CN2CC[C@@H]3CN(S(C)(=O)=O)CCO[C@@H]3C2)cc1.O=C(O)C(F)(F)F`, the “Percent Effect” value is recorded as 4.247%. Regarding `COc1cccc(COCC(=O)N2CCCC(c3nncn3C)C2)c1` (stereo not drawn), the “Percent Effect” value was -0.5429%. For `CSc1[nH]nc(NC(=O)c2cccnc2)c1C#N`, the “Percent Effect” value stood at 127.6%.

Consider `Cc1ccc(CN2CC[C@@H](N(C)C(C)C)[C@@H]2Cc2ccccc2)o1`, for which the “Percent Effect” value came out at -15.45%. In the case of `CC(=O)N1CCN(Cc2ccc(C)o2)CC2(CC(=O)N(C)C2)C1.O=C(O)C(F)(F)F` (stereo not drawn), the “Percent Effect” value is 88.46%.

On to `CC1(C)CNC(=O)c2nc(CCN3CCCCC3CO)[nH]c2C1` (stereo not drawn), for which the “Percent Effect” value amounted to -22.93%.

Regarding `CS(=O)(=O)NC[C@]12COC[C@H]1CN(Cc1ccc3c(c1)OCO3)C2.O=C(O)C(F)(F)F`, the “Percent Effect” value was 100.7%. As to `O=C(O)C(F)(F)F.c1ccc(-c2ccc3nc(C4CCN(CC5CC5)CC4)nn3c2)cc1`, the “Percent Effect” value was 21.53%.

On to `Cc1nnc(NC(=O)NC2CCOc3ccccc32)s1` (stereo not drawn), for which the “Percent Effect” value was 11.11%. Next, `CSCC[C@H](N)c1nnc(SCc2cc(C)ccc2C)o1.Cl`: 100.9%; `Cn1cnc2c1CCN(Cc1nc(-c3ccco3)no1)C2`: -0.7314%; `Cc1nc(C(=O)N2CCN(c3ncccn3)[C@@H]3CS(=O)(=O)C[C@@H]32)cs1`: -1.503%. Turning to `COc1ccccc1OC1(C(=O)O)CCN(c2cc(C)nc(C)c2)CC1`, the “Percent Effect” value was -31.32%. On to `COCCN(Cc1ccc(F)cc1Cl)C(=O)c1ccc(=O)[nH]n1`, for which the “Percent Effect” value is -1.923%.
